Data: PubChem BioAssay AID1508600 (Functional Genomics Laboratory (NCATS/FGL), 2020)
Screen size: about 53,000 sequences; about 3,700 (7%) were called active.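 Rule for the calls: active = gene knockdowns whose robust z-score for IL-1 alpha signal is at least 2 or at most -2, so actives lie on both sides; inactive = the rest.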 Shown is part of a subset that was picked to be rich in actives.

test: Components of the Cytosolic LPS Sensing Pathway: Gene Identification via Genome-wide siRNA Screen; details: RAW264.7 macrophages, IL-1a HTRF, actives lie on both sides, screened at 100 nM (by protocol), cells primed 5 h with Pam3CSK4 first;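 note: robust z of the log signal after scaling to non-targeting control siRNA wells of the plate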
Outline: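 Supernatant IL-1a by HTRF from RAW264.7 cells primed with Pam3CSK4 (5 hours) and transfected with LipidA (24 hour) after 48h siRNA knockdown at 100 nM; cell viability checked with CellTiter-Glo.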

| Sequence | z-score |
| --- | --- |
| CGGCCAUAUAAUUUUGAAUTT against Tbx20 | 0.233 (inactive) |
| GGUUUCAAGAAAGAUAUGATT against Cntnap5b | -0.891 (inactive) |
| GCCUGUGGCUUAAACUUCATT against Vat1l | 0.11 (inactive) |
| GGCUCAGAAACAACAGGCUTT against Sh2d3c | -1.19 (inactive) |
| GGCAAGCUGUAAAAGAUGCTT against Noc3l | 3.32 (active) |
| GGUAUUUUUCAUGGCUCUCTT against Olfr305 | -0.0328 (inactive) |
| GGAAGUCAUUUUUUCCAAGTT against Msantd4 | 1.12 (inactive) |
| GGAAAUCAGCUGAAUUACUTT against Dicer1 | 1.07 (inactive) |
| GGACACCAAAGUGAAUACATT against Cdhr5 | 0.122 (inactive) |
| GAUCGAAGCCUAAGACCGCTT against Cypt3 | -0.578 (inactive) |
| GGUGAGCAAGAACAAAAAGTT against Chil6 | -0.71 (inactive) |
| GGUCAUUCGCUUCGAAAAGTT against C1qb | -2.05 (active) |
| GGUCACCUUAACCGAGAAGTT against Phkg1 | 0.19 (inactive) |
| GGAGAUUGGGAUCAAUUAGTT against Sall3 | 0.576 (inactive) |
| GCGAGCAUGAAGUUAGUAATT against C230029F24Rik | 0.914 (inactive) |
| GGAUUAUUUUAAGUGGAGATT against Dna2 | -0.103 (inactive) |
| GACCAUCUCCUUUACGGGCTT against Olfr71 | 0.133 (inactive) |
| GCUUUGUUGGGAGUGAAAUTT against Olfr728 | -2.11 (active) |
| GGCAACAGUACCAAAGACATT against Rps24 | 0.483 (inactive) |
| GGAAAUGGAUCCAGAAUAUTT against Smarca1 | -1.12 (inactive) |
| GGCCUCUUCACUUAUGUAUTT against Inha | -0.22 (inactive) |
| GGUAACCAUGAUGAUGACATT against Tmem38b | -2.05 (active) |
| GCAAGCGAUGGCACAUAGATT against Ap1g2 | 1.03 (inactive) |

| Sequence | z-score |
| --- | --- |
| CCAAACGGAAGUAUCUUAUTT against Tmem128 | 0.246 (inactive) |
| CCCAAUCGGUUAAUUGUUGTT against Vcp | -2.37 (active) |
| GCCAGAAUCUGUUGUGAACTT against Gfpt1 | 0.0747 (inactive) |
| GGAAUAUUCACAGUCCGAGTT against Zfand3 | -2.18 (active) |
| GCGUGAACGUAUUUGUUACTT against Pcdhgc3 | 0.203 (inactive) |
| GCAGAUGCUAACAUAUCCATT against Trim32 | -0.902 (inactive) |
| CGGGACAUUCGUGAUCUUATT against Tmem114 | -2.38 (active) |
| CCUAGACAAUACUUGCCUGTT against Gpr180 | 0.873 (inactive) |
| GGUUAGAAUAUGCAGAACATT against Arntl | -0.525 (inactive) |
| GGCCUUUUUGUUUAUGCUATT against Zan | -0.0784 (inactive) |
| GGUUCUGCACAUCUGAACATT against Cst3 | -0.109 (inactive) |
| GGAGGUGUUAGAUUUUGACTT against Asrgl1 | -0.295 (inactive) |
| GGACAGCAAGACCAACCUATT against Elavl2 | -1.87 (inactive) |
| GGGAUCAAUGCUUAAUACATT against Zfp2 | 1.1 (inactive) |
| CCUAGCAUGUUUCUUGCUATT against Rnft2 | 0.46 (inactive) |
| GGUUGAUCCAAAAGAUUACTT against Rp2 | 0.557 (inactive) |
| CCUUGAGUACUUAUUGCGUTT against Chac1 | 0.934 (inactive) |
| GGUGUAUUAAAAUGUCAGUTT against Marveld2 | 1.92 (inactive) |
| CGACCAUUCCUUUGAGUUATT against Atl1 | 3.09 (active) |
| GUUCCCUACAAGUUCUUCCTT against Phox2a | 1.54 (inactive) |
| GGAGCAUUAUAUCAAUCCUTT against Zfp111 | 2.16 (active) |
| GGUAGGAAUUUGGAAAACUTT against H2-T24 | 1.5 (inactive) |
| GGAGAUCCUCAAGGAGCAGTT against Park7 | 2.02 (active) |

| Sequence | z-score |
| --- | --- |
| GGUCGUCUGAUUUUUGAUATT against Atp1a1 | 0.391 (inactive) |
| GGAUCUGUAUUGUAAACAATT against Pcmtd2 | 0.463 (inactive) |
| CCCUGCAUUUGUCAAUUAUTT against Hnrnpl | -0.161 (inactive) |
| GCCAGCUACUCUCUUGAGATT against Olfr419 | -1.03 (inactive) |
| GGACUUUGUGGACAAAAUUTT against Ift20 | -1.64 (inactive) |
| GGGCAUUGAAGCAAAUAUATT against Tmprss15 | 0.323 (inactive) |
| GGCAUUAGAGCAGAGUCGUTT against Trmu | -1.29 (inactive) |
| GGGAGAUGUUUGUUUUCAATT against Mmp16 | 3.52 (active) |
| GGCUCAAAGACUGAAUCCCTT against Recql4 | 0.309 (inactive) |
| CCACCUUGGUCUAAUUUCUTT against Slitrk4 | -2.06 (active) |
| GCAAGAAUCAUCCGGUUACTT against Ttc39b | 1.36 (inactive) |
| GCACCUCGGUCAUUUAUAUTT against Mettl14 | -2.51 (active) |
| GGGACUUUAAAAAAGACUCTT against Olfr1366 | 2.1 (active) |
| GGAUAUGGACUAUUCACGGTT against Dgat1 | -1.32 (inactive) |
| GCACCUGAUUAAGUUGCAUTT against Med15 | -2.11 (active) |
| GCAUGAUUACCCAUUUCAATT against Tax1bp1 | 0.334 (inactive) |
| GGAAGAACUUGUCUCUUUUTT against Tmtc2 | 0.501 (inactive) |
| UUUGCAUGUACAGAAUGCUTT against Olfr312 | 1.54 (inactive) |
| CGACAUCCCAAUAAACAAGTT against Lcn3 | -1.1 (inactive) |
| GGAAAAUCACAAUCACUUGTT against Ccdc43 | -0.669 (inactive) |
| GGCAAUAUUUCAGAACCUGTT against Tfb2m | 0.44 (inactive) |
| GGGCUACUUCCUGACUAAATT against Ube2s | -0.505 (inactive) |
